Laboratory results published in PubChem BioAssay (EPA / NIEHS).
Active and inactive are the calls of the source. Rule for the calls: active = hit-call score of the fitted dose curve at least 0.9, where 1 is the maximum; inactive = score below 0.9.

Read-out: Transforming Growth Factor (TGFB1), TGFB1 (gene 7040)
Experiment: LTEA_HepaRG_TGFB1: Life Technologies and Expression Analysis (LTEA) Assay for Transforming Growth Factor (TGFB1) Transporter using HepaRG (AID 2283533)
Conditions: mRNA level, 48 h; actives raise or lower the signal
Procedure: LTEA_HepaRG is a cell based, multiplexed-readout assay that uses HepaRG, a human liver cell line, with measurements taken at 48 hours after chemical dosing on a 96-well plate.LTEA_HepaRG_TGFB1 is one of 102 assay component(s) measured in the LTEA HepaRG cell culture assay. It is a marker of Cell proliferation, survival, death.Data from the assay component LTEA_HepaRG_TGFB1 was analyzed into 1 endpoint. This assay endpoint, LTEA_HepaRG_TGFB1, was analyzed with bidirectional fitting relative to DMSO as the negative control and baseline of activity. Using a type of inducible reporter, measures of mRNA induction for gain or loss-of-signal activity can be used to understand regulation of transcription factor activity. To generalize the intended target to other relatable targets, this assay endpoint is annotated to the growth factor intended target family, where the subfamily is transforming growth factor beta.
A total of 1060 chemcials from the ToxCast library were tested in eight-point concentration-response experiments. Cell culture and cytotoxicity assays were conducted at Thermo Fisher Scientific's Custom Services facility (Madison, WI). A single lot of human HepaRG cells (Thermo Fisher Scientific, Frederick, MD) was used for the cell culture experiments. 96-well format collagen type I coated plates of human HepaRG cells were prepared using established methods. Briefly, cryopreserved HepaRG cells were thawed, plated at a density of approximately 100,000 cells/well in HepaRG Thaw, Plate, and General Purpose media (HPRG770, Thermo Fisher Scientific), and incubated for 48 hours. 0.5% DMSO was selected as vehicle control to balance the requisite need of DMSO in HepaRG cultures to maintain differentiation (for example, baseline metabolism, proportions of hepatocytes vs. cholangiocytes), while enabling further hepatic receptor pathway activation (for example, PXR and CAR) in response to chemical exposure. 48 hours after plating, the culture medium was replaced with HepaRG Serum-Free Incudtion Media. Cells were exposed to each test chemical in duplicate and maintained in CO2 incubators for another 48 hours. Chemical plates were thawed to room temperature and 200x concentrations of treatment groups were prepared. 8-point conentration-reponse curves were made with the highest exposure at 100 uM, followed by half-log dilutions, all in 0.5% DMSO. Each test plate contained variouse controls, induction positive controls (1mM phenobarbital), cytotoxicity positive controls ([…] aflatoxin B1), vehicle controls (0.5% DMSO), and total lysis controls (0.5% DMSO). Cell morphology images were taken using an Essen IncuCyte FLR automated microscope, with six 96-well plates imaged in about 24 minutes. Images were captured and exported and JPEG files. Spent culture media was transfered to black-well plates for the LDH assay, and remaining media was sorted at -80 C for later use. Cells were treated with RLT buffer and frozen until shipped for gene expression analysis. Total RNA was isolated from the cell suspension in 75 uL of Buffer RLT (Qiagen, Germantown, MD 20874) by Quintiles/Expression Analysis (Durham, NC) using a custom isolation procedure. Total RNA from each plate well was transferred to a preamplification plate. Fluidigm's 96.96 Dynamic ArrayTM (Fluidigm, Amsterdam, the Netherlands) technology was used for gene expression analyses by quantitative reverse transcription polymerase chain reaction (qRT-PCR, performed by Quintiles/Expression Analysis, Durham, NC)89. Standard TaqManTM Assays (Applied Biosystems/ThermoFisher Scientific, Foster City, CA) were used to assess the expression of 93 genes selected based on their selectivity and sensitivity to important hepatic receptors known to be modulated by environmental chemicals; importance in human hepatocyte functionality; and hepatotoxicity. […]

| Structure (SMILES) | outcome | AC50 |
| --- | --- | --- |
| O=C(O)c1ccccc1-n1cc(C(=O)O)c(=O)c2cc(Nc3c(F)cc(F)cc3Cl)c(Cl)cc21 | inactive | – |
| CCCCCCCCOc1ccc(C(=O)c2ccccc2)c(O)c1 | inactive | – |
| c1ccc2ccccc2c1 | inactive | – |
| O=c1c(-c2ccc(O)cc2)coc2cc(O)cc(O)c12 | inactive | – |
| Cc1occc1C(=O)Nc1ccc(C(=O)N2CCC(F)(F)/C(=C\C(=O)N3CCC(N4CCCCC4)CC3)c3ccccc32)cc1 | inactive | – |
| Clc1ccccc1C(c1ccccc1)(c1ccccc1)n1ccnc1 | – | 91.9 µM (active) |
| Oc1ccc2ccccc2c1 | inactive | – |
| Cc1cn([C@H]2C[C@H](N=[N+]=[N-])[C@@H](CO)O2)c(=O)[nH]c1=O | inactive | – |
| CC(C)(C)c1csc(-c2cc3cc(OCc4ccccc4CC(=O)O)ccc3o2)n1 | – | 81.9 µM (active) |
| CC[C@@H]1C[C@H](N(Cc2cc(C(F)(F)F)cc(C(F)(F)F)c2)C(C)=O)c2cc(C(F)(F)F)ccc2N1C(=O)OC(C)C | inactive | – |
| O=CCCCC=O | inactive | – |
| CCCC(=O)OCCC(C)C | inactive | – |
| NCc1cccc(C2CCN(C(=O)c3ccc(C#Cc4ccccc4F)o3)CC2)c1 | inactive | – |
| CCN(Cc1cccnc1)C(=O)c1cccc(Cl)c1[C@]1(C)C(=O)N(Cc2ccc(OC)cc2OC)c2ccc(Cl)cc21 | – | 14.5 µM (active) |
| CCCCOC(=O)c1ccc(O)cc1 | inactive | – |
| C[C@]12CC[C@@H]3c4ccc(O)cc4CC[C@H]3[C@@H]1CC[C@H]2O | – | 50 µM (active) |
| CN1C(=O)N(c2ccccc2Br)Cc2cnc(Nc3ccc4c(c3)OCC(CO)O4)nc21 (stereo not given) | – | 24.2 µM (active) |
| CN(C)C(=O)C1(N2CCCCC2)CCN(CC[C@@]2(c3ccc(Cl)c(Cl)c3)CN(C(=O)c3ccccc3)CCO2)CC1 | – | 47.2 µM (active) |
| CC(C)(C)c1cc(/C=C2\SC(N)=NC2=O)cc(C(C)(C)C)c1O | – | 4.43 µM (active) |
| CCCCCc1ccc(N)cc1 | inactive | – |

| Structure (SMILES) | outcome | AC50 |
| --- | --- | --- |
| CCCOC(=O)c1cc(O)c(O)c(O)c1 | inactive | – |
| NC(=O)c1nc(-c2cccc(-c3cc(F)ccc3OCC(F)(F)C(F)(F)F)c2)n[nH]1 | inactive | – |
| O=c1[nH]sc2ccccc12 | inactive | – |
| O=C(Nc1ccc(Cl)cc1)Nc1ccc(Cl)c(Cl)c1 | – | 24.4 µM (active) |
| CN(C)c1ccc(C(=C2C=CC(=[N+](C)C)C=C2)c2ccc(N(C)C)cc2)cc1 | – | 68.7 µM (active) |
| CCCCCCCCCCCCO | inactive | – |
| Cc1ccc(C(C)C)cc1 | inactive | – |
| CC(=O)N1CCN(c2ccc(OC[C@H]3CO[C@](Cn4ccnc4)(c4ccc(Cl)cc4Cl)O3)cc2)CC1 | – | 90.9 µM (active) |
| CCN(Cc1cccc(S(=O)(=O)O)c1)c1ccc(C(=C2C=CC(=[N+](CC)Cc3cccc(S(=O)(=O)O)c3)C=C2)c2ccccc2S(=O)(=O)[O-])cc1 | inactive | – |
| CC[C@H](NC(=O)c1cc(F)ccc1NS(=O)(=O)c1cccc2cccnc12)c1ccccc1 | inactive | – |
| Cc1cccc2ccccc12 | inactive | – |
| Cc1cc2c(cc1C(F)(F)F)N(C(=O)Nc1ccc(Oc3cccnc3C)nc1)CC2 | inactive | – |
| CC(C)(O)c1ccc(CNC(=O)c2cccnc2Oc2ccc3nonc3c2)cc1 | inactive | – |
| COc1cccc([C@H](O)C2CCN(CCc3ccc(F)cc3)CC2)c1OC | inactive | – |
| Cc1ncc(CO)c(CO)c1O | inactive | – |
| O=C1CCC(C2CCCCC2)CC1 | inactive | – |
| Cc1c2ccccc2c(C)c2c1ccc1ccccc12 | – | 35 µM (active) |
| CC(O)CC(C)(C)O (stereo not given) | inactive | – |
| Cc1oc2c(NC(=O)c3c(Cl)cccc3Cl)cccc2c1C(C)(C)O | – | 50 µM (active) |
| Cc1cc(F)ccc1-c1cc(N2CC[C@@H](O)[C@H]2CO)ncc1N(C)C(=O)C(C)(C)c1cc(C(F)(F)F)cc(C(F)(F)F)c1 | – | 19.3 µM (active) |
